Experimental data reported in PubChem BioAssay AID588342 (National Center for Advancing Translational Sciences (NCATS), 2011).
Hit rate of the full screen: of about 360,000 compounds, about 25,000 (6.9%) were called active. A call without a number means that no potency is given here. Roughly 9% stayed inconclusive and do not appear here. The sample holds actives, similar compounds and a random draw of the others, so the mix is not that of the screen. Calls come from the whole dose curve; as a rule, active = well fitted inhibition curve with a large enough effect; inconclusive = small, poorly fitted or top-dose-only effect; inactive = flat fitted curve, though single readings scatter.

molecular target: Luciferin 4-monooxygenase (Photinus pyralis) (UniProt P08659); assay: qHTS profiling assay for firefly luciferase inhibitor/activator using purifed enzyme and Km concentrations of substrates (counterscreen for miR-21 project); conditions: purified FLuc, luminescence inhibition; series mostly up to 57.5 µM; note: nearly all actives have a fitted effect of over 55% in size
Excerpt: MLPCN Grant: 1 R21 NS059478-01 (miR-21 grant) Assay Provider: NCGC NCGC Assay Overview: Firefly (Photinus pyralis) luciferase is one of the most commonly used transcriptional reporters for a number of reasons. It is considered one of the more dynamically responsive reporters -that is, responsive to changes in reporter transcription - as it requires no post-translational modifications and is enzymatically active directly after protein synthesis (Wood, 1998). Additionally, the half-life of the luciferase protein is short relative to other reporter-gene products (Wood, 1995). Whereas reporters with long half-lives potentially allow for increased signal due to accumulation of reporter-gene product, once accumulated in the cell, dynamic changes in reporter-gene expression may be difficult to detect(Fan and Wood, 2007; Almond et al., 2004). It has been shown that wild-type P. pyralis luciferase has a half-life of approximately […] hours in mammalian cells (Thompson et al., 1991). Firefly luciferase reporter-gene assays are also generally considered one of the most sensitive assay types (Wood, 1995; Wood, 1998). Although light produced in a bioluminescence reaction is of lower intensity than that produced during fluorescence emission, this is offset by little to no background light inherent to luminescent assays. Thus the luciferase reporter can be expressed at much lower levels than fluorescent proteins while still providing robust signal. # However, it was initially observed, in 1991, by Thompson et al., that compounds that resemble the substrates of firefly luciferase (FLuc) can act as competitive inhibitors of the enzyme, and that these compounds, upon interaction with luciferase in the cell, can actually stabilize the protein and increase its half-life. Accumulated intracellular FLuc protein can be measured as an increase in luminescence signal, upon addition of detection reagents (which contain high concentrations of FLuc substrates) commonly used in high-throughput screening. In cell-based reporter gene assays that use FLuc as the reporter gene to quantitate the potential influence of a given compound against the target biology, this apparent increase in luminescence can mistakenly be interpreted as identification of a compound that is active against the target of interest. This is the case for the miR-21 FLuc reporter gene assay used to identify inhibitors of the miR-21 pathway (PubChem AID 2289) - compounds of interest will inhibit miR-21 biogenesis/expression or activity, and are identified by causing an increase in luminescence, due to increased FLuc translation. However, FLuc inhibitory compounds that stabilize the FLuc protein will give an identical read-out, making it difficult to distinguish compounds that are active against the target from those active against FLuc. Previous profiling work to determine the prevalence of compounds that affect FLuc enzymatic activity (PubChem AID 411) identified that ~3% of the MLSMR library (then at ~72K) inhibited FLuc. […] Since the MLSMR had grown to ~350K compounds, and since it was expected that a significant percentage of compounds found active in the miR-21 FLuc assay would be FLuc inhibitors, the library was screened for activity against FLuc using a biochemical assay of purified FLuc and KM concentrations of FLuc substrates (D-luciferin and ATP).
NCGC Assay Protocol Summary: Reagents: 50mM Tris acetate, pH 7.5; 10mM Mg acetate; 10uM D-luciferin (Sigma #L9504); 10uM ATP; 0.01% Tween-20; 0.05% BSA; 10nM P. pyralis luciferase (Sigma #L9506) Control compounds used were two known firefly luciferase inhibitors (compounds (2) and (5) in Auld et al., 2010), and DMSO. […]

Luciferin 4-monooxygenase (Photinus pyralis), sequence (P08659 whole entry, looked up): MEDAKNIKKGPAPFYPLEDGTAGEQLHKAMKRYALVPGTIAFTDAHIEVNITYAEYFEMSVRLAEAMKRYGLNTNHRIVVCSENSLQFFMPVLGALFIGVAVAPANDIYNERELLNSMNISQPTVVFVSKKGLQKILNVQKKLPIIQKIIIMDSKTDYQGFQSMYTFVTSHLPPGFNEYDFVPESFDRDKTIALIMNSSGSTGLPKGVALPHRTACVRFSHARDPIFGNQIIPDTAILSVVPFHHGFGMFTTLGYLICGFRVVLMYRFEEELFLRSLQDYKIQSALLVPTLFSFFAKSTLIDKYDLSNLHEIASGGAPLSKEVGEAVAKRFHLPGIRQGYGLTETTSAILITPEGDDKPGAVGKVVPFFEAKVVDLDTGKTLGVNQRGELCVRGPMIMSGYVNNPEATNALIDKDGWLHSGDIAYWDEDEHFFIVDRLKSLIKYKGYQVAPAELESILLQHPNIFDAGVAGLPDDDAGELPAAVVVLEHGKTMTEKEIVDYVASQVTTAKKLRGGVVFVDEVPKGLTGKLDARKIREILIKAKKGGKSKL

Structure (SMILES) | Potency | activity change, negative = inhibition
CC1=C(c2ccc(Cl)cc2)S(=O)(=O)N=C1N1CCN(c2cc(C)ccc2C)CC1 | inactive | 
O=C(CCNC(=O)c1ccc(Br)cc1)NCCCc1ccccc1 | inactive | 
CCOC(=O)N1CCN(C(=O)C(=O)Nc2sc3c(c2C#N)CC(C)(C)OC3)CC1 | 16.9 µM (active) | 
COc1ccc(S(=O)(=O)N2CCOC23CCN(S(=O)(=O)c2ccc([N+](=O)[O-])cc2)CC3)cc1 | inactive | 
O=C(Nc1ccc2c(c1)OCO2)C1CC1(Cl)Cl (stereo not drawn) | 16.9 µM (active) | 
CC(=O)c1c(C)[nH]c(C(=O)OCC(=O)Nc2c(C)n(C)n(-c3ccccc3)c2=O)c1C | inactive | 
CCc1ccc2nc3sc(C(=O)Nc4nnc(CC)s4)c(N)c3cc2c1 | 2.39 µM (active) | 
Cc1ccc(C)c(OCC(=O)Nc2sc3c(c2C#N)CCCC3)c1C | inactive | 
Cc1ccc2[nH]c(=O)c(CN(CC3COCCO3)C(=O)Nc3ccccc3C)cc2c1 (stereo not drawn) | inactive | 
Cc1cc(C(=O)N2CCN(c3ccccn3)CC2)c(C)o1 |  | 3.1% [at 2.3 µM] (inactive)
CCN(CC)S(=O)(=O)c1ccc(N2CCOCC2)c(NC(=O)C(C)Oc2ccc(F)cc2)c1 (stereo not drawn) | inactive | 
CCCN(CCC)S(=O)(=O)c1ccc(C(=O)Nc2sc3c(c2C(=O)OC)CCN(CC)C3)cc1 | inactive | 
O=C(NCc1cn2ccsc2n1)Nc1cccc(Cl)c1 | inactive | 
CCCOc1ccc(-c2nc(N)n[nH]2)cc1 | 13.5 µM (active) | 
COc1ccc(C(=O)Nc2nc(-c3ccc(OC)cc3)c(-c3ccc([N+](=O)[O-])cc3)s2)cc1 | inactive | 
Cc1nn(-c2ccc([N+](=O)[O-])cc2)c(N)c1-c1ccccc1 | 7.57 µM (active) | 
C=CCNC(=O)/C(=C\c1cccc([N+](=O)[O-])c1)NC(=O)c1ccccc1 | inactive | 
Cc1ccn2c(Nc3ccc4c(c3)OCCO4)c(-c3ccc(C)s3)nc2c1 | 8.49 µM (active) | 
COc1ccc(-c2onc(C)c2-c2ccc3c(c2)OCCO3)c(O)c1 | inactive | 
CCCn1c(=O)c(C(=O)Nc2cc(C)ccn2)c(O)c2ccccc21 | inactive | 
COC(=O)NNC(=O)C1CCC(C)CC1 (stereo not drawn) | inactive | 
COc1ccc(OC)c(/C=N/NC(=O)c2ccc[n+](CC(=O)c3ccccc3)c2)c1 | inactive | 
COC(C[C@H](O)CC(=O)COCc1ccccc1)OC | inactive | 
Nc1c(N(CCCO)C(=O)C2CCCC2)c(=O)[nH]c(=O)n1Cc1ccccc1 | inactive | 
Cc1cc(=O)oc2ccc(OCC(=O)O)cc12 | inactive | 
CCC(=O)N1CCc2cc(CNS(=O)(=O)c3ccc(Br)s3)ccc21 | inactive | 

Structure (SMILES) | Potency | activity change, negative = inhibition
O=C(CC(O)(C(F)(F)F)C(F)(F)F)Nc1ccc(Cl)c(Cl)c1 | inactive | 
COc1ccc(CCNC(=O)c2ccccc2-c2ccccc2C(=O)O)cc1OC | inactive | 
O=C(Nc1nnc(Cc2ccccc2)s1)c1cnccn1 | inactive | 
c1ccc2c(c1)C(=NC1CCCCC1)NC2=NC1CCCCC1 | inactive | 
CCOc1ccc(C(C(=O)NC2CCCC2)N(C(=O)c2snc(C(N)=O)c2N)C2CCCC2)cc1 (stereo not drawn) | inactive | 
COc1ccc(C(=O)NC(C)CCc2ccccc2)c(OC)c1 (stereo not drawn) | inactive | 
Cc1ccc2nc(C)cc(N/N=C/c3ccc(F)cc3)c2c1 | inactive | 
Cc1ccc2c(c1)C(O)(CC(=O)c1cccnc1)C(=O)N2 (stereo not drawn) | inactive | 
O=C(CCn1c(=O)c2ccccc2n(Cc2ccc(Cl)cc2)c1=O)NCc1ccc2c(c1)OCO2 | inactive | 
COC(=O)c1ccc(N2CCOCC2)c(NC(=O)c2ccc3c(c2)OCCO3)c1 | inactive | 
Cc1c(C(=O)NCc2ccccc2)cnn1-c1ccccc1 | inactive | 
O=C(c1cnn2ccccc12)N1CCc2ccccc21 | 6.75 µM (active) | 
CCCn1c(=O)c(-c2ccccc2)c(O)c2ccccc21 | inactive | 
CC1CCCCC12NC(=O)N(CC(=O)OCC(=O)NCc1ccc(F)cc1)C2=O (stereo not drawn) | inactive | 
CC(C)(C)NC(=O)NCc1ccco1 | inactive | 
COc1ccc(C2=NN(c3nc4ccccc4s3)C(=O)C2)cc1 | 9.53 µM (active) | 
COc1ccc(Cl)cc1NC(=O)CSc1nc2ccccc2c2nc(-c3ccccc3)nn12 | inactive | 
COCCCNC(NC(=O)c1ccc(C)cc1)C(Cl)(Cl)Cl (stereo not drawn) | inactive | 
O=C(CCN1C(=O)C2C3CCC(C3)C2C1=O)Nc1ccc(Cl)cc1Cl (stereo not drawn) | inactive | 
Brc1ccc2nc(N3CCCC3)sc2c1 | 7.57 µM (active) | 
Cc1cccc(OCC(=O)Nc2ccccc2F)c1 | 21.3 µM (active) | 
O=C(CC(=O)N/N=C\c1ccc(F)cc1)NCCc1ccccc1 | inactive | 
COc1ccc2nc(Nc3nc(-c4ccncc4)cs3)sc2c1 | 1.51 µM (active) | 
COc1cc(/C=N\NC(=O)c2nonc2N)c(OC)cc1Br | inactive | 
NC(CSC12CC3CC(CC(C3)C1)C2)C(=O)O (stereo not drawn) | inactive | 
CCC(=O)N1CCc2cc(Br)cc(S(=O)(=O)Nc3ccc(C)cc3C)c21 | inactive | 

Structure (SMILES) | Potency | activity change, negative = inhibition
COC(=O)c1sc(-c2ccc(C(C)(C)C)cc2)cc1NC(=O)/C=C/C(=O)O | 1.51 µM (active) | 
C=CCn1c(=O)c(C(=O)Nc2ncccc2O)c(O)c2ccccc21 | inactive | 
CCCCN(C)c1nnc(NC(=O)Nc2ccc(Br)c(C)c2)s1 | inactive | 
Cn1c(=O)nc2n(-c3ccc(Br)cc3)c3cccc(Cl)c3cc-2c1=O | inactive | 
CC(=O)Nc1nc2ccccc2n1Cc1ccc(C)cc1 | inactive | 
Cc1nn(-c2ccccc2)c(Cl)c1/C=N/NC(=O)c1nn(C)cc1[N+](=O)[O-] | 10.7 µM (active) | 
CN(C)c1cccc(C(=O)N2CCC(n3nccc3NC(=O)C3CCOC3)CC2)c1 (stereo not drawn) | inactive | 
CC(C)(C)C1C/C(=C/c2ccco2)C(=O)/C(=C/c2ccco2)C1 (stereo not drawn) | inactive | 
CCOc1ccc(CNC(=O)C2CCN(c3nnc(-n4cccc4CNc4ccc(C)cc4)s3)CC2)cc1OC | inactive | 
CN(C)C(CNC(=O)c1cccc(C#N)c1)c1ccco1 (stereo not drawn) | inactive | 
CCCn1nc(C(=O)N2CCCc3ccccc32)c2ccccc2c1=O | inactive | 
CNS(=O)(=O)c1ccc(NC(=O)Nc2ccc3c(c2)OCO3)cc1 | 6.01 µM (active) | 
Cc1c(C(=O)N(C)C)sc2c1c(=O)n(-c1ccc(F)cc1)c(=O)n2CC(=O)N(C)c1ccccc1 | inactive | 
O=C(Nc1ccc(O)c(-c2nc3ccccc3o2)c1)c1ccc(-c2cccc(Cl)c2)o1 | inactive | 
CS(=O)(=O)c1ccc(-c2nnn(CC(=O)Nc3ccc4c(c3)OCCO4)n2)cc1 | inactive | 
CC(=O)c1ccc(N2CCN(C(=O)c3ccc(Cl)c(S(=O)(=O)NC4CC4)c3)CC2)c(F)c1 | inactive | 
CCCCCn1c(CCNC(=O)c2ccc(F)cc2)nc2ccccc21 | inactive | 
Cc1ccc2[nH]cc(CCCN3C(=O)c4ccccc4C3=O)c2c1 | inactive | 
COc1cccc(N2CCN(S(=O)(=O)c3cc(Br)cc4c3N(C(=O)C3CC3)CC4)CC2)c1 | inactive | 
O=C(Nc1ccccc1C(=O)O)c1ccc(N2C(=O)C3CC=CCC3C2=O)cc1 (stereo not drawn) | 4.78 µM (active) | 
CCN(CC(=O)Nc1cc(Cl)ccc1C)C(=O)CSCc1ccccc1 | inactive | 
CCc1c(C)sc(NC(=O)c2ccc(Br)o2)c1C(=O)OC | inactive | 
Cc1c(C(=O)NCCCc2ccccc2)cccc1[N+](=O)[O-] | inactive | 
CC(C)C(=O)Nc1nnc(Sc2ccc(N(C)C)cc2)s1 | inactive | 
CCCCC(=O)Nc1ccc2c(c1)OCCO2 | 21.3 µM (active) | 
Cc1ccc(NC(=O)COc2ccc(/C=N\NC(=O)c3cccnc3)cc2)cc1C | inactive | 

Structure (SMILES) | Potency | activity change, negative = inhibition
O=C(Nc1cc(C(F)(F)F)ccc1Cl)c1cc2nc3c(c(C(F)(F)F)n2n1)CCCC3 | 2.69 µM (active) | 
COc1ccc(COC(=O)c2n[nH]c3ccccc23)cc1F | 19 µM (active) | 
COc1cc(/C=C2/C(=O)NN(c3ccc(F)cc3)C2=O)cc([N+](=O)[O-])c1O | 26.9 µM (active) | 
CCCCN1C(=O)c2[nH]nc(-c3ccccc3O)c2C1c1cccc(OCc2ccccc2)c1 (stereo not drawn) | inactive | 
Cc1ccc(C(=O)Nc2ccc(OCc3cc(=O)n4c(C)csc4n3)cc2)cc1 | inactive | 
CCOc1ccc(C(=O)Nc2ccc(CN3CCOCC3)cc2)cc1Cl | 7.57 µM (active) | 
O=C(CSc1ccc(-c2ccccc2)nn1)NCC1CCCO1 (stereo not drawn) | inactive | 
Cc1c(C)n(Cc2ccc(Cl)cc2)c2ccc(C(=O)N3CCN(c4ccccc4F)CC3)cc12 | inactive | 
CNS(=O)(=O)c1cccc(C(=O)NCC2CCCCC2)c1 | inactive | 
CSc1ccccc1-c1nnc(-c2ccc(Cl)cc2)o1 | 5.36 µM (active) | 
O=C(c1ccc(Cl)c([N+](=O)[O-])c1)N1CCN(c2ccccc2)CC1 | inactive | 
CN(c1ccccc1)S(=O)(=O)c1ccc(C(=O)NCCc2ccccc2)cc1 | inactive | 
COc1ccccc1C(=O)NC(=O)COC(=O)c1ccco1 | inactive | 
CCOc1ccc(NC(=O)Cn2c(C)ccc(C#N)c2=O)cc1 | inactive | 
CSCCC(NC(=O)c1ccccc1)C(=O)N1CCCCCCC1 (stereo not drawn) | inactive | 
Cc1cccc(NC(=O)C2CCCN2S(=O)(=O)c2cccc3nsnc23)c1C (stereo not drawn) | inactive | 
CN1CCN(c2ccc(NC(=O)c3ccccc3)cc2)CC1 | 10.7 µM (active) | 
CCOCCCNC(=O)c1ccc2nc(CCc3ccccc3)oc2c1 | inactive | 
COc1ccc(CCNC(=O)Cn2c(=O)cc(C(F)(F)F)c3c(C)nn(C)c32)c(OC)c1 | inactive | 
Nc1ccn(CC(=O)N2CCN(c3ccccn3)CC2)c(=O)n1 | inactive | 
COc1cc(OC)cc(-c2nc3nc(C)c(CCC(=O)Nc4ccccc4)c(C)n3n2)c1 | inactive | 
Cn1c(SCC(=O)N2CCCC2)nnc1-c1cccs1 | inactive | 
CCOC(=O)c1cccc(NC(=O)CCOc2ccccc2)c1 | inactive | 
CCOc1ccc(C(=O)N2CCN(CCc3ccccn3)CC2)cc1 | inactive | 
COC(=O)C1=C(c2ccccc2)c2ccccc2S(=O)(=O)N1CC(=O)Nc1ccccc1C(F)(F)F | inactive | 
